Compound activity deposited in PubChem BioAssay by several laboratories.
Rin1 Abl inh – human Rin1-Abl interaction inhibition; P00519+Q13671; TR-FRET Rin1/Abl binding, biochemical; inhibition, % at 7.35 µM; hit rate 0.4% among 360,000; in the data active = inhibition above about 5%, passing the limit was not always enough
IDE act – boosts human insulin-degrading enzyme activity in HEK cells | hit rate 0.073% among 340,000 | FAbeta-B cleavage, fluorescence polarization; 0% vehicle, 100% cell-free pure enzyme wells | activation, % at 5.96 µM | AID 493087;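 active = activation above the mean of all tested compounds plus 3 SD, set per screening campaign, cut at about 17% in these data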
Calb FLC – C. albicans growth modulation with fluconazole | C. albicans CaCi-2 (fluconazole-resistant clinical isolate) + fluconazole, Alamar Blue growth, 48 h | growth inhibition, % (test concentration not listed) | hit rate 0.57% among 300,000;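 active = growth inhibition above about 58% in most replicates, limit read from the data, passing the limit was not always enough; inconclusive = exactly half the replicates above a set limit; inactive = most replicates below a set limit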;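 note: all wells also contain fluconazole at 8 µg/ml as a sub-toxic cotreatment; 0% = median of DMSO wells and 100% = median of geldanamycin control wells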
Rpn11 block – Rpn11 (human) deubiquitinase inhibition; human 26S proteasome, Ub4-pepOG fluorescence polarization; 20S core pre-blocked with epoxomicin; inhibition, % at 20 µM; hit rate 0.59% among 360,000;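 active = inhibition at 20 µM, scaled to each plate's controls, above about 33%, limit read from the data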
IDE inh – inhibitors of human insulin-degrading enzyme in cells. P14735. HEK cells, FAbetaB cleavage, fluorescence polarization. inhibition, % at 5.59 µM. hit rate 0.41% among 320,000. AID 434962;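 active = percent inhibition above the average of all tested compounds plus 3 SD, set per screening campaign, cut at about 16% in these data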;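 note: IDE supplied by intact live HEK cells; FP after avidin binding of uncleaved biotin substrate so inhibition keeps polarization high; 0% = DMSO wells and 100% = 60 µM reference IDE inhibitor Ii1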
TPT1 inhibitor – blocks Candida albicans tRNA 2'-phosphotransferase; hit rate 0.81% among 300,000; recombinant caTPT1, FP RNA substrate dephosphorylation; inhibition, % at 5 µM; AID 1962;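 active = inhibition above the mean of all tested compounds plus 3 SD, set per screening campaign, cut at about 24% in these data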;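 note: plate controls were DMSO alone for no effect and ferristatin control at 100 nM for full effect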
TPT1 inh confirm – TPT1 (C. albicans) inhibition, confirmation; AID 2149; hit rate 74% among 2,400; inhibition, % at 5 µM; shares compounds with TPT1 inhibitor; recombinant caTPT1, fluorescence polarization, RNase T1 coupled;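 active = inhibition above the primary screen limit, the mean inhibition of all tested compounds plus 3 SD, cut at about 25% in these data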
RNase T1 counter – blocks Aspergillus oryzae RNase T1, a TPT1 counter-screen; shares compounds with TPT1 inhibitor; RNase T1 cleavage, fluorescence polarization, 1536-well; inhibition, % at 5 µM; hit rate 83% among 2,400; AID 2153;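 active = inhibition above the solvent-only control well mean plus 3 SD, limit set per screening run, cut at about 23% in these data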;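 note: plate controls were DMSO wells with enzyme for no effect and wells without RNase T1 for full effect; inhibitors block cleavage so intact labeled substrate keeps polarization high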
Target sequence (P00651 whole entry, looked up): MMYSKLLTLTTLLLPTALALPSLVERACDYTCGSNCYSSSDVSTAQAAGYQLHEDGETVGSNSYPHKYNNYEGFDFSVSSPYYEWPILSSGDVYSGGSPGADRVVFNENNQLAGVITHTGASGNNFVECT
IDE inh confirm – cellular human IDE inhibition, confirmation; shares compounds with IDE inh; HEK cells, FAbetaB cleavage, fluorescence polarization; inhibition, % at 5.59 µM; hit rate 51% among 1,200; AID 435028;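 active = mean inhibition across triplicate wells above the cutoff set by the earlier primary insulin-degrading enzyme screen, cut at about 16% in these data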;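 note: 0% = DMSO wells and 100% = 60 µM reference IDE inhibitor Ii1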
HEK cytotox – HEK cell cytotoxicity, counter-screen for IDE inhibitors. shares compounds with IDE inh. HEK293 cytotoxicity, ATP luminescence. inhibition, % at 5.59 µM. hit rate 28% among 1,200; in the data active = inhibition above about 22%;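 note: 0% = vehicle wells and 100% = reference cytotoxic drug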
Rpn11 inh conf – confirmation of human proteasome Rpn11 inhibitors; AID 602318; shares compounds with Rpn11 block; inhibition, % at 20 µM; purified human 26S proteasome, Ub4-pepOG fluorescence polarization; proteasome pretreated with epoxomicin; hit rate 29% among 1,900
MMP-2 inh – counter-screen for RPN11 inhibitors: inhibition of human MMP-2. inhibition, % at 20 µM. recombinant MMP-2, FRET peptide cleavage fluorescence. AID 602330. shares compounds with Rpn11 block. hit rate 4% among 1,900;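 note: human MMP-2 activated beforehand with APMA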
Thrombin FP – blocks bovine thrombin, flagging nonselective RPN11 hits. hit rate 13% among 1,900. bovine thrombin cleavage of Ub4-pepOG, fluorescence polarization. inhibition, % at 20 µM. shares compounds with Rpn11 block;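 active = mean inhibition at least 40% at 20 µM, or signal 3 deviations below plate average, so some actives read negative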;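 note: plate controls were thrombin with DMSO for no effect and buffer wells lacking thrombin for full effect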
Target sequence (P00735 whole entry, looked up): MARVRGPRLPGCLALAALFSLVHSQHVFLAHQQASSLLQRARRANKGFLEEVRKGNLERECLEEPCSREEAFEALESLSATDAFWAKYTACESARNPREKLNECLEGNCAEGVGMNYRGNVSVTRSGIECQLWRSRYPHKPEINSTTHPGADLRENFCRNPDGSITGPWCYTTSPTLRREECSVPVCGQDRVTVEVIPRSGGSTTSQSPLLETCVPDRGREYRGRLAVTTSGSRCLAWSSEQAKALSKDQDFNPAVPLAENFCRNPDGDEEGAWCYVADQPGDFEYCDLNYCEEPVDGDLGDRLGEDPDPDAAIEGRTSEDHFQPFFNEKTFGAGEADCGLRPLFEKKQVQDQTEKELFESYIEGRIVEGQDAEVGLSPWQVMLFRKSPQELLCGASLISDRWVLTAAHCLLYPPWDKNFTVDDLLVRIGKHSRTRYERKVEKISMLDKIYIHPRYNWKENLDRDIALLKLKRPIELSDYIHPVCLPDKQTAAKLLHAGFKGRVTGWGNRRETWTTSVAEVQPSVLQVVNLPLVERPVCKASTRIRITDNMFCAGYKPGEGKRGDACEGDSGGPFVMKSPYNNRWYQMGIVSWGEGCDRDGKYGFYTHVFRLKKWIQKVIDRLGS
* = called active by the depositor; ? = inconclusive; nt = no result given. In the library only some 2.3% were active in any assay of this set; here they are far more common. Cut-off read from the data, not from the text of the source, unless noted: active = inhibition above about 40%; inactive = the rest.

SMILES | Rin1 Abl inh | IDE act | Calb FLC | Rpn11 block | IDE inh | TPT1 inhibitor | TPT1 inh confirm | RNase T1 counter | Rpn11 inh conf | MMP-2 inh | Thrombin FP | others
Cc1ccccc1N1CCN(CCC(=O)Nc2ccc(F)cc2)CC1 | 0 | 5 | 2 | -3 | -11 | 3 | nt | nt | nt | nt | nt
COc1ccc(C(=O)c2c(N)sc3c2CCN(C(=O)OC(C)(C)C)C3)cc1 | -3 | nt | 9 | 45* | 6 | 30* | 13 | 22* | 20 | 17 | 30
COc1cc(/C=N/NC(=O)c2cncc(Br)c2)cc([N+](=O)[O-])c1O | -3 | 3 | 35 | 68* | 7 | 44* | 49* | 64* | 18 | 28 | 7
Cc1ccccc1/C=C/c1cc[n+](C)cc1 | -1 | 1 | -6 | 4 | 1 | -2 | nt | nt | nt | nt | nt
COc1cc(/C=C2/C(=O)NN(c3ccc(Cl)cc3)C2=O)cc(OC)c1O | 1 | -33 | 90* | 63* | 9 | 97* | 151* | 154* | 62* | -53 | 54*
CSc1nsc(/C=C/Nc2ccc(Cl)cc2)c1C#N | 2 | -6 | -7 | 43* | 3 | 32* | 70* | 82* | 16 | -30 | -10
CCN1CCc2c(sc(NC(=O)c3ccc(S(=O)(=O)N(CC)c4ccccc4)cc3)c2C(N)=O)C1 | -4 | -15 | -11 | 58* | 16 | 97* | 103* | 107* | 76* | -246 | 11
Nc1c(C(=O)O)sc2nc(-c3ccccc3)cc(-c3ccc(Cl)cc3)c12 | -1 | 0 | -4 | 14 | -1 | 0 | nt | nt | nt | nt | nt
Cc1cccc(C)c1NC(=O)CNC(=O)CN1C(=O)NC2(CCc3ccccc32)C1=O (configuration not stated) | 0 | 5 | nt | 5 | 2 | nt | nt | nt | nt | nt | nt
COc1ccc(/C(C)=N/NC(=O)c2ccncc2)cc1 | -1 | 1 | 0 | -4 | -6 | 0 | nt | nt | nt | nt | nt
CCCCN(C(=O)c1cc2ccccc2o1)c1c(N)n(CCCC)c(=O)[nH]c1=O | 2 | -3 | nt | -2 | 6 | nt | nt | nt | nt | nt | nt
COc1cc(/C=C2\C(=N)N3N=C(C)SC3=NC2=O)cc(Cl)c1OCCOc1ccc(NC(C)=O)cc1 | 2 | -5 | 4 | 5 | 1 | -2 | nt | nt | nt | nt | nt
COc1ccccc1CNS(=O)(=O)c1ccc2c(c1)CC(=O)N2C | 5 | 5 | -1 | 0 | 7 | 4 | nt | nt | nt | nt | nt
CC(C)N(CCCNC(=O)C1CCN(C(=O)c2cc3sccc3n2C)CC1)Cc1ccccc1 | 2 | 2 | -11 | 1 | 4 | 0 | nt | nt | nt | nt | nt
Cc1ccc(C(=O)/C=C/c2ccc(-c3ccc(C)cc3)o2)cc1 | -2 | -7 | -17 | 43* | -3 | 39* | 72* | 79* | 18 | 1 | -13
COc1ccc(C(=O)NNC(=O)OC(C)(C)C)cc1 | -1 | 5 | 2 | -11 | 9 | -4 | nt | nt | nt | nt | nt
O=C(COC(=O)Cc1cccc(C(F)(F)F)c1)NC1CCS(=O)(=O)C1 (configuration not stated) | 4 | 2 | 1 | 2 | -2 | 1 | nt | nt | nt | nt | nt
COC(=O)c1c(-c2cccnc2)csc1NC(=O)c1cc(C)on1 | -4 | -8 | 0 | 76* | 4 | 44* | 50* | 66* | 53* | -18 | 32
CC(=O)N/C(=C\c1ccccc1)C(=O)OCC(=O)Nc1cc(S(=O)(=O)N(C)C)ccc1Cl | 4 | 4 | nt | -6 | nt | nt | nt | nt | nt | nt | nt
COc1cc(C(=O)NCC(=O)OC(C)C(=O)Nc2ncc(Cl)cc2Cl)cc(OC)c1OC (configuration not stated) | 2 | 6 | 0 | -4 | 3 | 0 | nt | nt | nt | nt | nt
O=c1cc(Cl)[nH]c(=O)n1CCNc1ncc(C(F)(F)F)cc1Cl | 0 | 1 | 39 | 82* | 5 | 74* | 72* | 85* | 99* | 7 | 87*
COc1ccc(/C=N/Nc2ccc([N+](=O)[O-])cc2)cc1Cn1cc([N+](=O)[O-])cn1 | -2 | 8 | -12 | 54* | 5 | 108* | 83* | 92* | -3 | -23 | -4
Cc1cc(N2CCCC2)ccc1/C=C1/C(=O)N(C)C(=S)N1C | 3 | -63 | 30 | 43* | 31* | 73* | 67* | 76* | 30 | -9 | 28
O=C(NC1CCCCC1)C(c1ccc2ncccc2c1)N(Cc1ccc2c(c1)OCO2)C(=O)c1ccc2c(c1)OCCO2 (configuration not stated) | 2 | -4 | 6 | 6 | -5 | -4 | nt | nt | nt | nt | nt
O=C(N/N=C/c1ccncc1)c1cccc(NC(=O)c2ccccc2Cl)c1 | 0 | -2 | -3 | -7 | 3 | 2 | nt | nt | nt | nt | nt
SMILES | Rin1 Abl inh | IDE act | Calb FLC | Rpn11 block | IDE inh | TPT1 inhibitor | TPT1 inh confirm | RNase T1 counter | Rpn11 inh conf | MMP-2 inh | Thrombin FP | others
Cc1cc(C(=O)c2cccs2)c(N)s1 | -1 | 0 | 35 | 53* | -5 | 35* | 40* | 49* | 50* | -26 | 39
Cc1ccc(-c2c(C(=O)N/N=C/c3ccoc3)nnn2-c2nonc2N)cc1 | -3 | 5 | 11 | 4 | 3 | 0 | nt | nt | nt | nt | nt
CCOc1ccc(S(=O)(=O)N(CC(=O)N/N=C/c2ccc(-c3ccc([N+](=O)[O-])cc3)o2)c2ccccc2)cc1 | 0 | 3 | 24 | 58* | 3 | 39* | 39* | 52* | 43* | 74* | 19
COc1cc(/C=C(\C#N)C(=O)NCCc2ccccc2)cc(OC)c1O | 1 | -62 | -1 | 79* | 44* | 76* | 104* | 106* | 54* | 3 | 52* | IDE inh confirm=76*;HEK cytotox=12
O=C(CCNC(=O)c1ccc([N+](=O)[O-])cc1)NCCc1ccccc1 | 4 | -1 | -6 | 5 | 0 | 0 | nt | nt | nt | nt | nt
O=C1/C(=C/c2ccc([N+](=O)[O-])cc2)C=C(c2ccccc2)N1c1ccccc1 | 2 | 3 | 16 | 40* | -4 | 35* | 12 | 23* | 8 | 17 | -2
